Compounds without any hit were thinned out: in the full panel of roughly 83,000, 20% have a hit.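 Assay: single dose, 48 h. Readout: percent growth (0 = no net growth; negative = cell death). Active: <10.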 A number with no mark means an inactive call. Active and inactive are the calls of the source.

Among the test systems are SK-MEL-2 melanoma; SN12C renal; UO-31 renal; TK-10 renal; ACHN renal; A498 renal; CCRF-CEM leukemia; MOLT-4 leukemia; CAKI-1 renal; EKVX NSCLC.
Holding throughout (test): NCI-60 one-dose screen, 48 h (100 = growth as untreated, 0 = no growth, -100 = all killed)
What all share (conditions): 10 µM unless noted

For the compound `Cc1cc(C=O)c(C)c2c1[nH]c1ccccc12`, the growth with SK-MEL-2 melanoma was 75.6%; with SN12C renal, 95.8%; with UO-31 renal, 74.3%; with TK-10 renal it was 78%; in the assay with ACHN renal, 88.4%; in the assay with A498 renal it was -84.1% (active). The growth was 83.5% in the assay with CCRF-CEM leukemia and 86.1% in the assay on MOLT-4 leukemia.
In the case of `COc1cccc(NC(=O)c2sc3nc4c(cc3c2N)C(=O)CCC4)c1`, the growth in the assay with SK-MEL-2 melanoma was 25.3%; in the assay on SN12C renal, 35.3%; in the assay on UO-31 renal, 52.3%; in the assay with TK-10 renal, 84.2%; in the assay with ACHN renal, 42.5%; in the assay with CAKI-1 renal, 55.2%. The growth in the assay with A498 renal is -3.03% (active).
As for `COc1ccc(/C(=C\c2ccc3c(c2)OCO3)C(=O)Nc2nc3ccccc3s2)cc1OC`, the growth in the assay with SK-MEL-2 melanoma is 92.6%; in the assay on SN12C renal, 102%; in the assay with UO-31 renal it was -6.51% (active); in the assay on TK-10 renal it was 96.6%; with ACHN renal, 97.7%; with CAKI-1 renal, 79%. Besides, in the assay with MOLT-4 leukemia, the growth is 74.4%.
For `COc1ccc2nc(-c3c(-c4ccccc4)nc4ncccn34)[nH]c2c1`, the growth in the assay with SK-MEL-2 melanoma was 113%; with SN12C renal it was 104%; in the assay with UO-31 renal, 108%; in the assay on TK-10 renal, 109%; with ACHN renal, 90.4%; in the assay on CAKI-1 renal, 103%. Moreover, the growth with A498 renal is 86.6%.
Regarding `COc1ccc2c(c1)C/C(=C\c1cc(-c3ccc4c(c3)OCO4)n[nH]1)C2=O`, the growth in the assay on SK-MEL-2 melanoma is 128%; with SN12C renal, 95.2%; with UO-31 renal, 75.1%; in the assay on TK-10 renal, 162%; with ACHN renal, 82.8%; in the assay with CAKI-1 renal it was 90.3%. Moreover, the growth in the assay on A498 renal is 85.5%.
`CC(C)(C)c1[nH]nc2c1C(c1cc3ccccc3[nH]c1=O)Nc1cc(C(=O)OCc3ccccc3)ccc1N2` (stereo not drawn): the growth with SK-MEL-2 melanoma is 67%; in the assay with SN12C renal, 61.2%; in the assay with UO-31 renal, 47.2%; in the assay on TK-10 renal, 47.6%; in the assay with ACHN renal, 28.6%; in the assay with CAKI-1 renal, 54.6%. Besides, the figures for the growth with A498 renal, in the assay on CCRF-CEM leukemia and in the assay with MOLT-4 leukemia were 65%, 37.9% and 18%, respectively.
Turning to `C/C(=N\Nc1cc(C)c2cc(C)ccc2n1)c1ccccn1`, the growth with SN12C renal was 14.8%; in the assay with UO-31 renal, -91% (active); in the assay with TK-10 renal, -22.2% (active); in the assay on ACHN renal, -100% (active); in the assay on CAKI-1 renal, -16.3% (active); with A498 renal it was 20.9%. For the same compound, the growth in the assay with CCRF-CEM leukemia was -22% (active); in the assay with MOLT-4 leukemia, -17.2% (active).
For `COc1ccc(-c2n/c(=C\c3c(O)[nH]c4ccc(OC)cc34)cc3c2=Nc2ccccc2-3)cc1`, the growth in the assay with SK-MEL-2 melanoma is 96.6%; with SN12C renal it was 89.4%; in the assay on UO-31 renal it was 73.6%; in the assay with ACHN renal, 102%; in the assay on CAKI-1 renal, 103%; in the assay with A498 renal, 87.2%. Also, the growth in the assay with MOLT-4 leukemia is -35.4% (active).
`Cc1ccc(-c2ccc(Nc3ccccc3)nn2)cc1S(N)(=O)=O`: the growth is 90.1% in the assay with SN12C renal; 107% in the assay with UO-31 renal; 142% in the assay with TK-10 renal; 91.6% in the assay on ACHN renal; 80.9% in the assay with CAKI-1 renal; 89.2% with A498 renal. Further, in the assay with MOLT-4 leukemia, the growth is 62.2%.
`COc1cc2[nH]c(C(=O)c3cc(OC)c(OC)c(OC)c3)c(N)c2cc1C#CC1CC1`: the growth in the assay with SK-MEL-2 melanoma is 34.7%; with SN12C renal, 61%; in the assay with UO-31 renal it was 38.2%; with TK-10 renal it was 92.2%; with ACHN renal, 24.8%; in the assay with A498 renal it was -13.4% (active). Besides, the growth was 24.9% in the assay on CCRF-CEM leukemia and 44.5% in the assay on MOLT-4 leukemia.
Consider `COC(=O)c1cc(=O)nc(N/N=C/c2ccc(C)cc2)s1`, for which the growth in the assay on SN12C renal is 110%; with UO-31 renal it was 86.4%; in the assay with TK-10 renal, 104%; in the assay with ACHN renal it was 107%; with CAKI-1 renal it was 102%; in the assay with A498 renal it was 104%. For the same compound, the growth in the assay on CCRF-CEM leukemia is 93%; in the assay on MOLT-4 leukemia, 92.6%.
`OCC12CCCC(CO)(COC1)C2O` (stereo not drawn): the growth in the assay with SK-MEL-2 melanoma is 117%; in the assay with SN12C renal, 101%; with UO-31 renal, 91.1%; in the assay with ACHN renal it was 103%; in the assay on A498 renal it was 97.9%; in the assay with CCRF-CEM leukemia, -57.2% (active). The growth with MOLT-4 leukemia was 126%.
Take `O=C1C(Cl)=C(Nc2ccc(S(=O)(=O)c3ccc(NC4=C(Cl)C(=O)c5ccccc5C4=O)cc3)cc2)C(=O)c2ccccc21`: the growth in the assay with EKVX NSCLC was 59.1%; in the assay on SN12C renal, 56.2%; in the assay with UO-31 renal, -62.4% (active); with ACHN renal it was -7.78% (active); in the assay on CAKI-1 renal, -21.3% (active); in the assay on A498 renal it was 66.2%. Besides, the growth with CCRF-CEM leukemia is 21.1%; with MOLT-4 leukemia, 19%.
Regarding `NC(=O)[C@@H]1CC2CCC1C2` (stereo partly drawn), the growth is 119% in the assay with SK-MEL-2 melanoma; 114% in the assay on SN12C renal; 99.7% in the assay with UO-31 renal; 120% in the assay on TK-10 renal; 102% in the assay with ACHN renal; 87.9% in the assay with A498 renal. The growth in the assay with MOLT-4 leukemia was 102%.
Turning to `CC(C)(C)c1ccc(OP(=S)(N/N=C/c2ccccc2O)Oc2ccc(C(C)(C)C)cc2)cc1`, the growth with SN12C renal was 72.6%; in the assay with UO-31 renal it was 61%; with TK-10 renal it was 74.4%; in the assay on ACHN renal, 87.7%; with CAKI-1 renal it was 62.7%; in the assay on A498 renal, 89.9%. Also, the growth in the assay on CCRF-CEM leukemia was 68.6%; in the assay on MOLT-4 leukemia, 43.7%.

These data come from PubChem BioAssay (NCI).
